Consider 26 compounds from ChEMBL document CHEMBL3988442, “University of Dundee, Small-Polar-MMV Screening Library” (2021).

Screen size: about 69,000 compounds; about 950 (1.4%) showed an effect of 50% or more. The entries come from a sample that favours strong results as a whole.

The assay deals with Mycobacterium tuberculosis. As to the kind of experiment: Cornell M. t heat shock assay. Note: in the data most compounds retested in dose-response had high values. The assay is classed as functional, organism-based. More on the design: dose or concentration left out as unconfirmed.
As to `CCOc1ccc(C(=O)N2CCN(c3nccn3C)CC2)cc1.Cl`, the “Percent Effect” value was -17.36%.

In the case of `CN(C)C(=O)COCC1CN(Cc2cccs2)Cc2ncn(C)c21.O=C(O)C(F)(F)F.O=C(O)C(F)(F)F` (stereo unspecified), the “Percent Effect” value is listed as -34.33%.

Take `NC(=O)N1CC[C@H]2CO[C@H](CNC(=O)c3ccnnc3)[C@H]2C1`: the “Percent Effect” value is -0.7451%.

`Cc1ccccc1C1CCCN1Cc1nc2c(cnn2C)c(=O)[nH]1` (stereo unspecified): the “Percent Effect” value is recorded as -11.52%.

`CC1CCCCN1C(=O)CN1CCN(c2ccc3nncn3n2)CC1` (stereo unspecified): the “Percent Effect” value is reported as 5.269%.

Regarding `COc1ccccc1Oc1ncccc1CNC(=O)[C@@H](C)NC(C)=O`, the “Percent Effect” value is 11.05%.

Turning to `CCN1C(=O)CC[C@]12CC[C@@H](NC(=O)NCc1cccnc1)CC2.O=C(O)C(F)(F)F`, the “Percent Effect” value is 4.335%.

Turning to `CS(=O)(=O)NC[C@@H]1OC[C@H]2CN(Cc3ccsc3)CC[C@H]21.O=C(O)C(F)(F)F`, the “Percent Effect” value is on record as -25.96%.

Take `Fc1ccc(COCC2CCN(Cc3ccccn3)CC2)cc1.O=C(O)C(=O)O`: the “Percent Effect” value came to -21.79%.

As for `CN(C)c1nc2c(c(N(C)Cc3n[nH]c4c3CCCCC4)n1)CCNC2`, the “Percent Effect” value is recorded as 76.86%.

For the compound `O=C(c1cocn1)N1C[C@@H]2COC[C@]2(COc2cccnc2)C1`, the “Percent Effect” value turned out to be 75.2%.

On to `O=C(O)C(F)(F)F.O=C(O)C(F)(F)F.c1cc(CO[C@H]2CC[C@H]3[C@H]2OCCN3Cc2nccs2)ccn1`, for which the “Percent Effect” value was determined as -1.961%.

For `CC1(c2ccccc2)CCCN(Cc2cncn2C2CCCC2)C1` (stereo unspecified), the “Percent Effect” value stood at 105.4%.

As for `COc1ccccc1N1CCN(C(=O)Cn2nccc2C)CC1(C)C`, the “Percent Effect” value worked out at 90.85%.

As to `CC[C@@H]1N(C)CCC[C@]12CCC(=O)N2Cc1ccncc1.O=C(O)C(F)(F)F.O=C(O)C(F)(F)F`, the “Percent Effect” value was -9.742%.

As for `CS(=O)(=O)NC[C@@H]1OC[C@H]2CN(Cc3ccccc3)CC[C@H]21.O=C(O)C(F)(F)F`, the “Percent Effect” value stood at 25.84%.

With `Cn1cc(N2CC3(CCN(Cc4ccsc4)CC3)OCC2=O)cn1.O=C(O)C(F)(F)F`, the “Percent Effect” value is listed as -18.04%.

Take `Cc1nnc(N2CC[C@H]3O[C@H](C(=O)NCc4ccccn4)CC[C@H]32)s1.O=C(O)C(F)(F)F.O=C(O)C(F)(F)F`: the “Percent Effect” value is given as -4.989%.

Turning to `CNC(=O)C1Cn2ccnc2C2(CCN(Cc3nccs3)CC2)O1.O=C(O)C(F)(F)F.O=C(O)C(F)(F)F` (stereo unspecified), the “Percent Effect” value is recorded as -22.49%.

Consider `CC(C)CCN1C2(CCN(Cc3nccs3)C2)c2ccccc2S1(=O)=O.O=C(O)C(F)(F)F` (stereo unspecified), for which the “Percent Effect” value is 47.98%.

On to `COc1cc(CNCC(O)c2ccc(C)cc2)cc2c1OCO2.Cl` (stereo unspecified), for which the “Percent Effect” value was -8.52%.

`CCN1CC(C)(C)CN(C(=O)CCc2ccccc2)CC1=O`: the “Percent Effect” value came to 22.76%.

With `CCOCCCNc1ncc(-c2cccc(F)c2)c(-c2nccn2C)n1`, the “Percent Effect” value is given as 8.299%.

Take `c1ccc2c(c1)CCN(c1nc(-c3ccncc3)nc3c1CCNC3)C2`: the “Percent Effect” value was determined as 105.2%.

As for `COc1cccc2sc(N3CC(OC(C)=O)C3)nc12`, the “Percent Effect” value worked out at 4.303%.

In the case of `Cc1noc(C)c1C(=O)N1Cc2ncn(C)c2C(COCC(C)C)C1.O=C(O)C(F)(F)F` (stereo unspecified), the “Percent Effect” value came out at 10.61%.
